Whole data set: some 33,000 sequences, median “E-score (-0.5 to 0.5)” near -0.032, cut for the highest 2% near 0.36. This excerpt belongs to a sample that is enriched for the highest values.
Biological target: T1, Sko1 (UniProt Q02100)
T1 sequence: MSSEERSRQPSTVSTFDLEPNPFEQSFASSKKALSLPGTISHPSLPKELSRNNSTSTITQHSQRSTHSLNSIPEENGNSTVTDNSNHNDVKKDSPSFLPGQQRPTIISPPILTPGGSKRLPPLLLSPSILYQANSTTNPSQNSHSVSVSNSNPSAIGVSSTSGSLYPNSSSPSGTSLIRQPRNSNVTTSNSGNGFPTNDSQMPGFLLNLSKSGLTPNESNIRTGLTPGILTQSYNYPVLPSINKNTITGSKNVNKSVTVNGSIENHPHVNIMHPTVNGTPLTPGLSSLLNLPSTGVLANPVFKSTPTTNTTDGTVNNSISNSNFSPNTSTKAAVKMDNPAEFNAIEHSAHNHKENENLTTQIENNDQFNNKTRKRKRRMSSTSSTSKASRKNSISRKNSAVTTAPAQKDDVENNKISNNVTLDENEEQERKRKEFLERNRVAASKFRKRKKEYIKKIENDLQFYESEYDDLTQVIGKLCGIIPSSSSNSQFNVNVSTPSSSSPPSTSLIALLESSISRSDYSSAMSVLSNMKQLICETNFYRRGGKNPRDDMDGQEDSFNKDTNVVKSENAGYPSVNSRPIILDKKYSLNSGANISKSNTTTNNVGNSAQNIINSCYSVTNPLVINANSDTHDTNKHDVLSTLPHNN
Experiment: PBM E-score (8-mer binding enrichment) (E-score (-0.5 to 0.5)); higher = stronger / more preferred TF binding
Conditions: protein concentration: 200 nM; construct: GST-full length
Experimental: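 Universal 'all 10-mer' protein binding microarrays (Agilent AMADID 015681) probed with GST-tagged S. cerevisiae TFs (full-length or DBD) made by in vitro transcription/translation (PURExpress), about 100-200 nM. Bound TF was detected with fluorescent anti-GST. Each ungapped 8-mer (which stands for itself and its reverse complement) is scored by the PBM enrichment score (E-score), a modified Wilcoxon-Mann-Whitney statistic from -0.5 to +0.5, computed with the Universal PBM Analysis Suite. Scale: above 0.35 generally sequence-specific binding.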

First: AGATACCC
Second: CTTGAAAG
The “PBM E-score” value of the first is higher: -0.0725 for the first, -0.0877 for the second.

Going from ACGACTTG to CCAGCGTC, the “PBM E-score” value falls from -0.058 to -0.229.

Compared with GTAATGAC, CTAATGAC is lower in “PBM E-score” value: 0.399 for the first, 0.299 for the second.

Compared with GTAATGAA, GACGTCAC is higher in “PBM E-score” value: 0.281 for the first, 0.487 for the second.

Compared with CACGTCTA, GACGTCGC is higher in “PBM E-score” value: 0.314 for the first, 0.334 for the second.

Compared with CACGTCCA, GACGTCCC is lower in “PBM E-score” value: 0.254 for the first, 0.217 for the second.

Compared with TACGTCCA, AACGTCTA is lower in “PBM E-score” value: 0.404 for the first, 0.239 for the second.

First: TACGTCTA
Second: GACGTCTA
The “PBM E-score” value of the first is higher: 0.421 for the first, 0.358 for the second.

Compared with GACGTCCA, AACGTCAA is higher in “PBM E-score” value: 0.331 for the first, 0.424 for the second.

Going from AACGTCCA to ATTGTTGC, the “PBM E-score” value falls from 0.245 to 0.236.

Compared with ACAGGAGT, CCCACTGC is lower in “PBM E-score” value: -0.0316 for the first, -0.115 for the second.

Compared with ATGCGCCA, ATAAGACG is higher in “PBM E-score” value: -0.00554 for the first, 0.115 for the second.

Going from TCCGTCAA to CCCGTCAG, the “PBM E-score” value falls from 0.0302 to -0.214.

Going from TACGTCAA to CACGTCAA, the “PBM E-score” value falls from 0.479 to 0.426.

Compared with AACGTCTG, AACGTCGG is lower in “PBM E-score” value: 0.239 for the first, 0.182 for the second.

Going from CCCGTCAA to CACGTCAG, the “PBM E-score” value rises from -0.0876 to 0.462.

First: TTCGTCAA
Second: CACGTCTG
The “PBM E-score” value of the first is higher: 0.297 for the first, 0.23 for the second.

First: AACGTCAG
Second: CCTGTGCC
The “PBM E-score” value of the first is higher: 0.429 for the first, -0.224 for the second.

First: GCGACGCC
Second: ATAGGTGC
The “PBM E-score” value of the first is higher: -0.0621 for the first, -0.114 for the second.

Compared with ATCCATGG, GAGATCAC is higher in “PBM E-score” value: -0.237 for the first, 0.00833 for the second.

First: AAGCAAGA
Second: AGTTGTGA
The “PBM E-score” value of the first is lower: 0.0771 for the first, 0.0903 for the second.

Compared with CACGATGG, CGTGGCGA is higher in “PBM E-score” value: -0.0649 for the first, 0.0528 for the second.

First: AGCGTCAC
Second: AACGTCCT
The “PBM E-score” value of the first is higher: 0.252 for the first, 0.0619 for the second.

Compared with GACGTCAA, AACGTCCC is lower in “PBM E-score” value: 0.47 for the first, -0.0499 for the second.

Going from AACGTCAT to AACGTCTC, the “PBM E-score” value falls from 0.493 to 0.111.

First: GCCGTCAA
Second: AACGTCAC
The “PBM E-score” value of the first is lower: -0.081 for the first, 0.471 for the second.

First: GACGTCTC
Second: CACGTCTC
The “PBM E-score” value of the first is higher: 0.384 for the first, 0.134 for the second.

Compared with AACGTCGT, ACGGTTTA is lower in “PBM E-score” value: 0.247 for the first, -0.0562 for the second.

First: CTCCAGGA
Second: CGTGGTAC
The “PBM E-score” value of the first is lower: -0.0718 for the first, 0.213 for the second.

Going from ACCCGCGG to CAGCGAGG, the “PBM E-score” value falls from -0.0735 to -0.233.

Compared with TCGGGCAA, ATCCTGTC is higher in “PBM E-score” value: -0.0812 for the first, -0.0275 for the second.

First: CAAATATC
Second: CAGGGTCG
The “PBM E-score” value of the first is higher: 0.109 for the first, -0.241 for the second.

Compared with GTCGGTGA, ACAACTAG is lower in “PBM E-score” value: 0.049 for the first, -0.00944 for the second.

Compared with TGCGTCCA, GGCGTCAA is higher in “PBM E-score” value: 0.155 for the first, 0.235 for the second.

Compared with CACGTCCC, CACGTCAC is higher in “PBM E-score” value: 0.00358 for the first, 0.482 for the second.

First: CACGTCGC
Second: TGCGTCAA
The “PBM E-score” value of the first is lower: 0.235 for the first, 0.377 for the second.

Going from GGTGAGCA to AATTTAGC, the “PBM E-score” value rises from -0.0791 to 0.187.

First: GCCTGATA
Second: TAAGGGAA
The “PBM E-score” value of the first is lower: -0.0647 for the first, 0.108 for the second.

Going from AAGACGTC to GAGACGTA, the “PBM E-score” value falls from 0.419 to 0.394.

Going from AAGACGGA to AAGACGGC, the “PBM E-score” value falls from -0.0952 to -0.219.

First: AAGACGAC
Second: CAGACGTC
The “PBM E-score” value of the first is lower: 0.0714 for the first, 0.322 for the second.

First: CAGACGCA
Second: AAGACGTA
The “PBM E-score” value of the first is lower: 0.055 for the first, 0.454 for the second.

First: CAGACGTA
Second: GAGACGGA
The “PBM E-score” value of the first is higher: 0.387 for the first, -0.0605 for the second.

First: GAGACGAA
Second: AAGACGTG
The “PBM E-score” value of the first is lower: -0.0289 for the first, 0.291 for the second.

Going from AGTCCTTC to TCCGAACA, the “PBM E-score” value rises from -0.375 to -0.124.

First: CAATCTGG
Second: AGTACTCG
The “PBM E-score” value of the first is lower: -0.104 for the first, 0.0859 for the second.

First: AGCTTAGG
Second: CTTCGGTC
The “PBM E-score” value of the first is lower: -0.198 for the first, -0.0632 for the second.

Going from CCTGTGTA to GTCGGAAC, the “PBM E-score” value falls from -0.0155 to -0.0708.

Going from CGTAGTAG to CGTAGTAC, the “PBM E-score” value rises from 0.309 to 0.372.

First: AGTAGTAC
Second: AGGGTTGG
The “PBM E-score” value of the first is higher: 0.173 for the first, 0.0955 for the second.

Going from ATGTAATC to ACGTAATG, the “PBM E-score” value rises from 0.313 to 0.492.

Going from CCGTAATC to ACGTAATC, the “PBM E-score” value rises from 0.111 to 0.492.

First: AAGTAATG
Second: ATGTAATG
The “PBM E-score” value of the first is lower: 0.0878 for the first, 0.321 for the second.

First: AGGCCGCC
Second: CTTCCCGC
The “PBM E-score” value of the first is lower: -0.182 for the first, -0.0138 for the second.

First: CACCTTCG
Second: ATCTTGCC
The “PBM E-score” value of the first is lower: -0.136 for the first, -0.0574 for the second.

Going from GTCGAACA to GTTGCGTA, the “PBM E-score” value rises from -0.00814 to 0.422.

Going from GCTGCGTA to ACTGCGTG, the “PBM E-score” value falls from 0.308 to 0.131.

First: ATTGCGCC
Second: GTTGCGGA
The “PBM E-score” value of the first is lower: -0.0972 for the first, 0.0145 for the second.

Going from CTTGCGTC to ATTGCGTG, the “PBM E-score” value rises from 0.27 to 0.419.

Compared with ATTGCGCA, ATTGCGTA is higher in “PBM E-score” value: 0.251 for the first, 0.472 for the second.

First: ATTGCGAG
Second: ACTGCGTA
The “PBM E-score” value of the first is lower: -0.0027 for the first, 0.343 for the second.

Compared with ATTGCGTC, GAGCAGAC is lower in “PBM E-score” value: 0.414 for the first, -0.0861 for the second.

Compared with GTGTCCCA, AGCCAGCT is lower in “PBM E-score” value: -0.0921 for the first, -0.097 for the second.

First: ATGAATTC
Second: CACAGTCA
The “PBM E-score” value of the first is higher: 0.0634 for the first, -0.095 for the second.

Going from ATAATAGC to GCGGTCCA, the “PBM E-score” value falls from 0.0417 to -0.323.

First: ATTCAGCA
Second: CCTGCGTA
The “PBM E-score” value of the first is lower: 0.00168 for the first, 0.315 for the second.

First: CTTGCGGA
Second: CTTGCGTA
The “PBM E-score” value of the first is lower: -0.261 for the first, 0.423 for the second.

Going from CGTTGAGA to AGCATCCA, the “PBM E-score” value falls from 0.0138 to -0.238.

Compared with AAAAATCC, GGTATGAC is higher in “PBM E-score” value: -0.162 for the first, 0.183 for the second.

Compared with CGTATGGC, ATTATGTG is lower in “PBM E-score” value: 0.348 for the first, 0.266 for the second.

First: CGTATGAG
Second: CGTATGTA
The “PBM E-score” value of the first is lower: 0.267 for the first, 0.367 for the second.

Compared with CGTATGAA, AGTATGAA is lower in “PBM E-score” value: 0.361 for the first, 0.0617 for the second.

Going from AGTATGTA to CGTATGAC, the “PBM E-score” value rises from 0.0841 to 0.445.

Compared with ATTATGTA, ATTATGTC is lower in “PBM E-score” value: 0.398 for the first, 0.336 for the second.

First: CGTATGTC
Second: CCACATCA
The “PBM E-score” value of the first is higher: 0.321 for the first, 0.175 for the second.

First: GAGATCGA
Second: ATCACTCA
The “PBM E-score” value of the first is lower: 0.0574 for the first, 0.0754 for the second.

Going from GAGCTAGA to CCTGTTCA, the “PBM E-score” value falls from -0.11 to -0.203.

Going from AAGCATAG to AGAGCAGG, the “PBM E-score” value rises from -0.128 to -0.126.

First: CATCGCCG
Second: AAACAGCC
The “PBM E-score” value of the first is higher: -0.137 for the first, -0.17 for the second.

First: GCTATACC
Second: AAATCCCC
The “PBM E-score” value of the first is higher: -0.171 for the first, -0.238 for the second.

Compared with GGTAGATA, AGTATGAC is higher in “PBM E-score” value: 0.0735 for the first, 0.376 for the second.

First: AGTATGAG
Second: AGTATGAT
The “PBM E-score” value of the first is lower: 0.129 for the first, 0.286 for the second.

Going from AACCTACC to CTAGGGTA, the “PBM E-score” value rises from -0.193 to -0.161.

First: CAGTGAGA
Second: CGTAATTC
The “PBM E-score” value of the first is lower: 0.0132 for the first, 0.435 for the second.

First: AGTAATTA
Second: CATAATTC
The “PBM E-score” value of the first is higher: 0.263 for the first, 0.238 for the second.

Compared with GGTAATTA, AGTAATTC is lower in “PBM E-score” value: 0.239 for the first, 0.169 for the second.

In the case of CGTAATTA, the “PBM E-score” value is reported as 0.439.

Source: the supplement of paper PMC3334620
